# Neddylation inh – blocks human cullin neddylation; AID 651699; inhibition, % at 25 µM; TR-FRET cullin neddylation, biochemical; P61081+Q13564; 360,000 compounds, 0.58% hits; in the data active means inhibition above about 36%
# Target sequence (P61081 whole entry, looked up): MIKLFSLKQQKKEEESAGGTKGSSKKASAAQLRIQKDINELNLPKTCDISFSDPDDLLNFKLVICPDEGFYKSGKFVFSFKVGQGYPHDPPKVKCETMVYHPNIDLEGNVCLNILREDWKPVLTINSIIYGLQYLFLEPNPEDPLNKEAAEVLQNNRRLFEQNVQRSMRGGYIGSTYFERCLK
# Target sequence (Q13564 whole entry, looked up): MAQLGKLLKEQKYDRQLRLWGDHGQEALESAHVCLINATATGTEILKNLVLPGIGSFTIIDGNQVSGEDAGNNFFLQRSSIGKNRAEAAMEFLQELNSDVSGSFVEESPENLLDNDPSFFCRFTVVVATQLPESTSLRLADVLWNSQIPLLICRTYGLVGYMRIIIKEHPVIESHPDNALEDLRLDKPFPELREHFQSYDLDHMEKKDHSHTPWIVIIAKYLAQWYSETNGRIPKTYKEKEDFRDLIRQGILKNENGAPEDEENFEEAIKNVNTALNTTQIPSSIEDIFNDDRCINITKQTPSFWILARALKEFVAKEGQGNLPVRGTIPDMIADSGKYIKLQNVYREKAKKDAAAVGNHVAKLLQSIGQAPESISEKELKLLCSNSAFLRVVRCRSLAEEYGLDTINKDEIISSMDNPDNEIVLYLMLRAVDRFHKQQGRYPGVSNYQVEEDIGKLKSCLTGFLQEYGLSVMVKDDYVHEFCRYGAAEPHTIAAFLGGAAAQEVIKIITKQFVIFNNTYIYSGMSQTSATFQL
# GC-A act – GC-A (human) enzyme activation; P16066; HEK293 GC-A cells, cGMP TR-FRET, EC30 ANP; 0% at EC30 ANP, 100% saturating ANP; activation, % at 10 µM; 370,000 compounds, 0.14% hits; in the data active means activation above about 40%
# GC-B act – GC-B (human) receptor activation | HEK293-GC-B cells, CNP EC30, cGMP TR-FRET; 0% at EC30 CNP, 100% saturating CNP | activation, % at 10 µM | 370,000 compounds, 0.11% hits | AID 1920062;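 active means activation at 10 µM reaching about 35% in either raw or pattern-adjusted values, limit read from the data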
# PfGluPho inh – PfG6PD (Plasmodium falciparum) enzyme inhibition; inhibition, % at 20 µM; PfGluPho enzyme, NADPH resazurin-diaphorase fluorescence; 350,000 compounds, 0.78% hits;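 active means inhibition reaching at least a set limit at 20 µM in the primary screen, cut at about 59% in these data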;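 further: 0% = DMSO wells with substrate and 100% = DMSO wells lacking glucose-6-phosphate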
# APOBEC3G inh – APOBEC3G (human) deaminase inhibition | recombinant A3G, ssDNA deamination FAM/TAMRA fluorescence | inhibition, % at 20 µM | 330,000 compounds, 0.28% hits;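 active means inhibition of at least 40% at 20 µM, with no more than 30% in the related APOBEC3A deaminase screen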;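 further: plate controls were DMSO wells with A3G for no effect and wells lacking A3G enzyme for full effect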
# A3A deaminase – blocks human APOBEC3A ssDNA deamination; 330,000 compounds, 0.41% hits; AID 493011; recombinant A3A, FAM/TAMRA ssDNA deamination fluorescence; inhibition, % at 20 µM;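 active means at least 40% inhibition at 20 µM here, with at most 30% in a related deaminase screen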;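 further: plate controls were A3A with DMSO for no effect and wells lacking A3A enzyme for full effect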
# * = called active by the depositor; i = inactive; . = no result shown. Shown are actives, neighbours in structure and some others; about 2% of the full set was active somewhere.
SMILES,Neddylation inh,GC-A act,GC-B act,PfGluPho inh,APOBEC3G inh,A3A deaminase
COc1ccc(NC(=O)CN(C)C(=O)c2cc(-c3ccc(Cl)cc3)nc3ccccc23)cc1,-12,3,3,9,-5,20
O=C(Nc1ccc2ccccc2c1)C1CC2CCC1C2 (configuration not stated),.,4,-5,.,.,.
COC(=O)C1CN(C2CCCC2)CCS(=O)(=O)N1Cc1ccc(Cl)cc1 (configuration not stated),.,0,0,.,.,.
CCc1ccccc1N(CC(=O)NCc1ccco1)C(=O)c1snc(C(N)=O)c1N,39*,6,-9,-3,-1,4
O=C(Nc1c(-c2ccccc2)nc2ncccn12)C1CC1,.,7,-1,.,.,.
COc1ccc(-c2cc(C(=O)N(C)CC(=O)Nc3ccccc3C(F)(F)F)c3ccccc3n2)cc1OC,34,5,4,-7,.,.
Cc1ccc(-c2cc(C(=O)O)c3cc(Br)ccc3n2)o1,-212,5,2,75*,59,40
CCOC(=O)c1cnc2ccc(Br)cc2c1NCC(C)O (configuration not stated),-222,-1,-12,25,.,.
CCCN1CCS(=O)(=O)N(Cc2cn(Cc3ccc(F)cc3)nn2)C(C(=O)OC)C1 (configuration not stated),.,-1,7,.,.,.
Cc1ccc(-c2cc(C(=O)OCC(=O)NC3CC3)c3ccccc3n2)cc1,47*,-1,-1,-2,-10,-2
Cc1ccc2c(c1)COc1c3ccc(C(=O)N[C@@H](CO)C(C)C)cc3nn1-2,.,8,10,13,9,1
Cc1cc(Br)c2nc3c(c(C(=O)O)c2c1)CCCCC3,i,64*,18,7,.,.
Cc1cc2c(N=O)c(NO)ccc2[nH]1,-22,.,.,70*,-7,-3
CCCOc1ccc(F)cc1-c1cc(C(=O)Nc2ccc(OC)cc2OC)[nH]n1,19,11,1,.,.,.
O=C(Nc1ccc(F)c(C(F)(F)F)c1)Nc1nnc(-c2ccncc2)s1,.,3,-5,.,.,.
CCn1c(C)cc(/C=C2\NC(=O)N(Cc3ccc(Cl)cc3)C2=O)c1C,16,19,49*,6,-3,2
C#CCOCCOCCOCCNc1nc(N2CCN(C(=O)[C@H](CCCCN)n3cc(CCCC)nn3)CC2)nc(N2CCN(C(=O)[C@H](Cc3ccc(O)cc3)n3cc(CCO)nn3)CC2)n1,-25,.,.,76*,-4,-2
O=C(CCN1CCC2CCC(C2)C1)c1ccccc1 (configuration not stated),4,53*,-6,3,.,.
COc1ccc(/C(C)=N/NC(=O)c2cccc(S(=O)(=O)N3CCCC3)c2)c(O)c1,49*,-7,-7,.,0,-1
Cn1c(/C=C/c2ccc(Br)cc2)c([N+](=O)[O-])c(=O)n(C)c1=O,-10,-1,-17,-5,-4,1
O=C(O)c1ccc2c(=O)n(-c3ccccc3)c(=S)[nH]c2c1,0,0,8,29,-1,3
Cc1ccc(S(=O)(=O)Nc2c(NC3CCCCC3)c3ccccc3oc2=O)cc1C,41*,-5,2,-5,-2,-2
NCCN1CCN(S(=O)(=O)c2ccc3c(c2)CCN3C(=O)C2CCC2)CC1,.,5,-1,.,.,.
COc1ccc(OC)c(N)c1,-16,-7,1,62*,-3,-3
Nc1cc2c3c(cccc3c1)C(=O)N(CCN1CCCC1)C2=O,-37,-11,-17,2,.,.
SMILES,Neddylation inh,GC-A act,GC-B act,PfGluPho inh,APOBEC3G inh,A3A deaminase
Cc1ccc(N2C(=O)c3cccc4c(C(=O)O)ccc(c34)C2=O)cc1,.,-2,-1,.,1,-1
C[n+]1ccccc1/C=C/c1ccc(C#N)cc1,1,-1,5,6,.,.
COc1ccccc1-c1cc(C(F)(F)F)nc(S(C)(=O)=O)n1,.,77*,5,-15,-1,-2
O=C(c1ccccc1Cl)N1CCC(Oc2cccnc2)CC1,.,2,-1,.,.,.
Cc1cccc(OCC(=O)NCC(=O)N/N=C/c2ccc([N+](=O)[O-])cc2)c1,-39,-1,-11,2,2,0
COc1ccc(COc2cc(-c3cccc(OC)c3)nc3ccc(NC(=O)c4cccnc4)cc23)cc1,33,52*,57*,23,-1,1
Cc1ccccc1C(=O)N1CCC(Oc2cccnc2)CC1,.,-1,-3,.,.,.
Cc1cccc(N(C(=O)c2snc(C(N)=O)c2N)C(C(=O)NCC2CCCO2)c2ccc3ncccc3c2)c1 (configuration not stated),48*,-29,-14,-6,-4,-4
N#CCCN1CCN(C(=S)c2ccc(-c3ccc(Cl)c(Cl)c3)o2)CC1,-13,29,61*,33,-4,-4
COC(=O)c1nc(N)sc1-c1ccccc1,40*,6,2,6,-9,-4
O=C1OC(c2ccc(O)cc2)(c2ccc(O)cc2)c2ccccc21,-6,3,1,-48,2,1
CCOc1cc(CNc2ccc3[nH]c(=O)[nH]c3c2)ccc1OCC(=O)NC(C)(C)C,20,-6,-9,41,2,3
CC(=O)N(C)c1cccc(-c2ccc3nnc(C)n3n2)c1,53*,6,-2,9,-7,-2
CCOC(=O)c1cccc(NC(=O)CS(=O)(=O)Cc2nc(-c3cccc(OC)c3)oc2C)c1,-100,25,37*,6,-8,-4
COc1ccc(C(C(=O)NCCC(C)C)N(CCO)C(=O)c2snc(C(N)=O)c2N)cc1OC (configuration not stated),14,-4,2,18,-6,-7
O=C(O)Cn1c(=O)c(-c2ccccc2)nc2ccccc21,55*,-2,4,-13,0,-4
CCC(C)(C)C1CCc2c(sc(NC(=O)c3ccccc3C(=O)O)c2C#N)C1 (configuration not stated),69*,4,-2,-12,6,1
O=C(NC(=S)NNC(=O)c1cnccn1)c1ccc(Cl)cc1,55*,1,-6,-13,4,-1
COc1ccc(CN2CN3Cc4cc(OC)ccc4C3CS2(=O)=O)cc1 (configuration not stated),.,2,-5,.,.,.
COc1ccc(C(=O)CCC(=O)N2CCN(c3ccc(N4CCOCC4)nn3)CC2)cc1,44*,-3,-6,11,0,1
NC1=[N+](Cc2ccccc2)C[C@H]2C(=C3CCCC[C@H]3n3c(=O)n(-c4ccccc4)c(=O)n32)N1,.,-26,-23,.,.,.
NC(=O)c1ccc(Oc2cccc3cccnc23)c([N+](=O)[O-])c1,10,5,-2,19,0,1
CCc1ccc(C2NC(=S)NC3=C2C(=O)CC(C)(C)C3)cc1 (configuration not stated),-99,14,6,20,-7,-3
Cc1cc(NC(=O)CSc2nc3c([nH]c4ccccc43)c(=O)n2-c2ccccc2F)no1,-8,73*,-2,18,-4,3
CCOc1ccc(/C=N/NC(=O)c2cc(-c3ccco3)nc3ccccc23)cc1,29,3,6,6,-3,-1
Fc1ccc2[nH]c3c(NCc4ccccc4)ncnc3c2c1,52*,8,9,1,-6,1
